Reference: the supplement of paper PMC3334620
Whole data set: some 33,000 sequences, median “E-score (-0.5 to 0.5)” near -0.035, cut for the highest 2% near 0.35. The list comes from a sample in which the highest values are over-represented; it also holds similar and randomly drawn sequences.

Each sequence was assayed against T1, Pdr3 (UniProt P33200) (assay: PBM E-score (8-mer binding enrichment) (E-score (-0.5 to 0.5)); higher = stronger / more preferred TF binding). Details: protein concentration: 200 nM; construct: GST-full length.
T1 sequence: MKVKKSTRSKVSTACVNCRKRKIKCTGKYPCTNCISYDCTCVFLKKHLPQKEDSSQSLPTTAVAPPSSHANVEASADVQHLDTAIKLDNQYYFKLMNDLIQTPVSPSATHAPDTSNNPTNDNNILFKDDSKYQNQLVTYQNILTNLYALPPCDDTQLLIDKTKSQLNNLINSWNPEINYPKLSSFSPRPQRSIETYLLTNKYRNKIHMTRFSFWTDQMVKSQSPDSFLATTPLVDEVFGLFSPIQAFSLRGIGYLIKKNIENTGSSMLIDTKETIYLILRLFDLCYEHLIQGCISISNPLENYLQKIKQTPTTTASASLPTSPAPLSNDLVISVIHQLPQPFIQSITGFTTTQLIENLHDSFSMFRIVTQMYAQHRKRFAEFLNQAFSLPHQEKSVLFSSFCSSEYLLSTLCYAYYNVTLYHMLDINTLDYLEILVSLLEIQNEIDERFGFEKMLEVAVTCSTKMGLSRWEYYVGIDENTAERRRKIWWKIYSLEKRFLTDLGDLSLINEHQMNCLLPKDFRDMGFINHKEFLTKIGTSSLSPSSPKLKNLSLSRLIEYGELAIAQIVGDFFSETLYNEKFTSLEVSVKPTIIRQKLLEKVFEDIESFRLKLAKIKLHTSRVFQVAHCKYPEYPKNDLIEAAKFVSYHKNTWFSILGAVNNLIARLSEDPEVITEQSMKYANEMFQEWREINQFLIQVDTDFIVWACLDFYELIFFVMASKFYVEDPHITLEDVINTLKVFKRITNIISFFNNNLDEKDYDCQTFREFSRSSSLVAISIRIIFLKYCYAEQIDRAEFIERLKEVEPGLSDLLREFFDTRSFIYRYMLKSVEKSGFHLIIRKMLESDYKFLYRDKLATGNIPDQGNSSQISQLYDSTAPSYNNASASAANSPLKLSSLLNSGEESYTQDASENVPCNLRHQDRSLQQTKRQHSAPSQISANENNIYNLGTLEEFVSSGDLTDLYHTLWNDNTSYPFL
Experimental: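 Universal 'all 10-mer' protein binding microarrays (Agilent AMADID 015681) probed with GST-tagged S. cerevisiae TFs (full-length or DBD) made by in vitro transcription/translation (PURExpress), about 100-200 nM. Bound TF was detected with fluorescent anti-GST. Each ungapped 8-mer (which stands for itself and its reverse complement) is scored by the PBM enrichment score (E-score), a modified Wilcoxon-Mann-Whitney statistic from -0.5 to +0.5, computed with the Universal PBM Analysis Suite. Scale: above 0.35 generally sequence-specific binding.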

| Sequence | PBM E-score |
| --- | --- |
| TCCATCAA | 0.0544 |
| GATCCGTA | 0.336 |
| CGCGGGTA | 0.363 |
| GCCGGGAC | 0.316 |
| TTACCGAA | 0.105 |
| ACCGGGTA | 0.154 |
| CTGCCGGC | 0.339 |
| ACCAAGGT | -0.0204 |
| ACGTCTAT | -0.168 |
| AGCCGTAT | 0.0899 |
| CGGGACAG | 0.359 |
| CTCCCGCA | 0.145 |
| CCGGGTAC | 0.303 |
| ATATCCGC | 0.333 |
| GACCTACC | 0.0277 |
| CTGTTGAC | -0.162 |
| TAGGGAAA | -0.15 |
| CGGGGGAA | 0.276 |
| ACCGGAAG | 0.42 |
| CGCGCCCG | 0.23 |
| ACATTCCC | 0.154 |
| AGATTCAT | -0.0927 |
| AGCACCAA | -0.0317 |
| CACCAAAA | -0.054 |
| CAGATGCG | -0.126 |

| Sequence | PBM E-score |
| --- | --- |
| GCGTTGCC | 0.126 |
| CACCTGCA | -0.142 |
| ATTCCAGA | 0.0594 |
| ACATCCAC | -0.04 |
| CTGGGAGC | -0.192 |
| CCATTCCC | 0.101 |
| TGCGATAA | 0.0592 |
| GATTCCGC | 0.455 |
| CCGGAACC | 0.476 |
| AAATCCGG | 0.39 |
| CGGAAAGC | 0.415 |
| AGATCCCT | -0.142 |
| AAGCGGAG | 0.0882 |
| ACTCCAGT | -0.118 |
| ATGGACAC | 0.0372 |
| GGGAACAA | 0.188 |
| CGCGGTAA | 0.36 |
| ACACCTCT | -0.0108 |
| CAGGAGCG | -0.12 |
| AGCGACGG | 0.258 |
| AGGGGAAC | -0.0871 |
| CCCTGAAA | -0.0909 |
| ACCGCGAG | -0.00369 |
| CGATCCCA | 0.067 |
| GATCTGCA | -0.0215 |

| Sequence | PBM E-score |
| --- | --- |
| CGCGGACG | 0.342 |
| ACCAGTAT | 0.0888 |
| CCGGCGCC | 0.37 |
| AGGATCCC | 0.152 |
| ACGGTAAA | 0.0442 |
| CCACTCTA | -0.0753 |
| ACATCGCG | 0.0219 |
| CCCGGGTC | 0.426 |
| CATCGGAA | 0.422 |
| GCTACCAC | -0.16 |
| CAAATTGC | 0.0819 |
| CTCGGAGA | 0.312 |
| GCGGCGGA | 0.404 |
| ACGTGAGT | -0.0439 |
| ACGATCAG | -0.108 |
| AAACCCGG | 0.401 |
| GTGGCGAA | 0.106 |
| CATCCGCG | 0.359 |
| GGGGTCCA | -0.138 |
| CAATCCCC | 0.0676 |
| CACCCGGA | 0.412 |
| CCCCCGGG | 0.364 |
| CGTTCCAA | -0.0612 |
| GAGGAAAC | 0.053 |
| AACCCTGT | -0.104 |

| Sequence | PBM E-score |
| --- | --- |
| CGCGCTCC | 0.308 |
| CGGATCCG | 0.489 |
| ACCGTTGG | 0.0171 |
| CGTCCGTA | 0.176 |
| CCTTCCTA | -0.401 |
| CGCTGGAC | -0.075 |
| CCGGGTCA | 0.349 |
| CATTTCCC | 0.203 |
| ACAGTGGT | -0.156 |
| CCCGTGGC | 0.233 |
| GAGCATTA | -0.0816 |
| AGCGAAGG | -0.0572 |
| AGGAAAGA | -0.167 |
| GACCGGGA | 0.304 |
| CATTTCCA | -0.0296 |
| AACCAGAG | -0.12 |
| GACGCCTA | -0.228 |
| CCGCGGGC | 0.484 |
| CCGCTAGG | 0.0934 |
| CTACGGAA | 0.407 |
| ACAAAGTA | -0.0427 |
| TACCCGTA | 0.0329 |
| AAAGTCAT | -0.0971 |
| ACCGGACC | 0.297 |
| CGGAAGCA | 0.428 |

| Sequence | PBM E-score |
| --- | --- |
| GAGTAGCC | -0.153 |
| AATCAACT | 0.0921 |
| AGGGCGGA | 0.285 |
| TCGGAGCA | 0.28 |
| GCCCCGGA | 0.41 |
| TCTGGCAA | 0.0125 |
| AATAGGCG | 0.313 |
| ATCTCGGA | 0.376 |
| TGCCGTAA | -0.187 |
| TCGCGGCA | 0.174 |
| CCCGTCGA | 0.215 |
| ACGAGGCC | -0.0311 |
| AACACCCC | 0.0302 |
| AGAGGACA | -0.0484 |
| CGCCTGCC | -0.0358 |
| ACCACAGG | -0.238 |
| GTGCCCAA | -0.0202 |
| CGGAAAAC | 0.375 |
| CACGTGGA | -0.0333 |
| GTACGGAA | 0.402 |
| GGGCATTA | -0.0343 |
| CCTGAAGA | -0.0192 |
| GGAGATGA | 0.094 |
| GTCTCTTA | 0.0669 |
| CGCCGGAA | 0.45 |

| Sequence | PBM E-score |
| --- | --- |
| CACCCGCA | 0.115 |
| AGGTTCCC | -0.0087 |
| CGCGAAAC | -0.00744 |
| GCAGACAA | 0.0426 |
| AATCCGCG | 0.388 |
| CCGGAGAA | 0.385 |
| AGGCGGAC | 0.211 |
| ACGATCCC | 0.183 |
| GTAACGCA | 0.0163 |
| ATCCGCAG | 0.316 |
| AAGCTATT | -0.112 |
| GCGGAACC | 0.482 |
| CGCAAATA | 0.125 |
| GGGATCAC | -0.0461 |
| AGAGATCG | -0.137 |
| AAGGGTCC | 0.205 |
| ATAACTGA | 0.00191 |
| CCTCTACC | -0.104 |
| CCATTCCA | 0.0798 |
| GACAAACC | -0.0403 |
| AAACTGGC | -0.0559 |
| AAACCCGC | 0.258 |
| AGAGAAGG | -0.0862 |
| CTTGTCCC | 0.19 |
| ATATCCGA | 0.346 |

| Sequence | PBM E-score |
| --- | --- |
| CCCCGGCC | 0.0967 |
| GCCTCATA | 0.0142 |
| AATTTCCG | 0.442 |
| AGGAATAG | -0.072 |
| CGTTTTAG | -0.195 |
| ATTCCCTA | 0.0152 |
| AATCGGAC | 0.212 |
| CCGGCAGA | 0.229 |
| ACACCGGT | 0.14 |
| TGGATCAA | -0.168 |
| TATCCGGA | 0.446 |
| CCCGGACA | 0.362 |
| CCGGCCGG | 0.472 |
| ATTGCGAA | -0.0818 |
| CCGGATAG | 0.347 |
| ACGGACAC | 0.321 |
| GGAACCTA | 0.3 |
| ACTGTGAG | -0.0549 |
| CCTCGGCG | 0.376 |
| CTGCGTGC | -0.0812 |
| CGGACGAC | 0.196 |
| CCCCGAAG | 0.144 |
